The structures appear in SMILES notation. Activity calls are given as the source filed them. How the source made its calls: active means hit-call score of the fitted dose curve at least 0.9, where 1 is the maximum; inactive means score below 0.9.

Chain of Myc proto-oncogene protein (Homo sapiens) (P01106 whole entry, looked up): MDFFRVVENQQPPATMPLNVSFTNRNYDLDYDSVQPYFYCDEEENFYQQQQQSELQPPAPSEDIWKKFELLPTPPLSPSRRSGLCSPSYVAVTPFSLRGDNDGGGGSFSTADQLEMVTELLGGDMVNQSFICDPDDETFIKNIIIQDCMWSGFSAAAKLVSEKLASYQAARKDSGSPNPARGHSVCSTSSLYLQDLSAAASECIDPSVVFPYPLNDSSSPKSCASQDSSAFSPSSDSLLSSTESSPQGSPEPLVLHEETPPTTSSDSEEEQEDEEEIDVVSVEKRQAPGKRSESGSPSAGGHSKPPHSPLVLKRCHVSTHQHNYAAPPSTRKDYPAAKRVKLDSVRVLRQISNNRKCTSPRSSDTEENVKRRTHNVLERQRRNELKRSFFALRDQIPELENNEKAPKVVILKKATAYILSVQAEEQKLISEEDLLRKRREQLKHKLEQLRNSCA

The first assay concerns the target Myc proto-oncogene protein (Homo sapiens) (UniProt P01106). Put plainly: ATG_Myc_CIS: Attagene CIS-FACTORIAL HepG2 Assay for human Myelocytomatosis (Myc) Proto-Oncogene Transcription Factor (AID 2282990). To be noted: HepG2, Attagene cis-reporter transcription factor activity; actives raise or lower the signal. In short, it runs like this: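 Multiplexed cis-reporter transcription in HepG2 cells after 24 h chemical treatment. Reporter mRNA measured by RT-PCR and capillary electrophoresis fluorescence; activity fitted bidirectionally against DMSO control.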
Take `COC(=O)Cc1cccc2ccccc12`: the molecule was called inactive.
As to `CC(C)=CCCC(C)CC=O` (stereo not given), the call was inactive.
As to `CC(C)(Oc1ccc(CCNC(=O)c2ccc(Cl)cc2)cc1)C(=O)O`, the outcome was inactive.
As for `CC(=O)OCC=Cc1ccccc1`, the call was inactive.
On the same count and under the same terms, the value for `Nc1cccc(S(=O)(=O)c2cccc(N)c2)c1` was “inactive”; that for `CCCCNC(=O)NS(=O)(=O)c1ccc(N)cc1` was “inactive”.
Regarding `O=Cc1ccc(F)cc1`, the result was inactive.
On to `O=C(O)CN(CCN(CC(=O)O)CC(=O)O)CCN(CC(=O)O)CC(=O)O`, for which the molecule was classed as inactive.
Regarding `CCC/C=C/C=O`, the call was inactive.
On to `CCCOCC(C)O` (stereo not given), for which the molecule was classed as inactive.
Take `C=C(C)C(=O)OCc1ccccc1`: the result was inactive.
Take `Cc1cccc(C)c1[N+](=O)[O-]`: the molecule was called inactive.
In the case of `NCCCN1CCOCC1`, the result was inactive.
With `COCCOCCOCCOCCOCCO`, the call was inactive.

System in another assay: not listed separately
Put plainly: ATG_NRF2_ARE_CIS: Attagene CIS-FACTORIAL HepG2 Assay for human Nuclear Factor Erythroid 2 Related Factor 2 (NFR2) response to Antioxidant Response Elements (ARE) (AID 2282992). The conditions noted are these: HepG2 Attagene ARE/NRF2 reporter, transcription factor activity; actives raise or lower the signal. In a few lines: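 Endogenous transcription factor activity in human liver HepG2 cells is tracked via a cis-element-driven reporter within a multiplexed set. mRNA induction is read by RT-PCR and capillary electrophoresis after 24 h, with DMSO as baseline.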
As to `CC(=O)OCc1ccc2c(c1)OCO2`, the result was inactive.
For orientation: AC50 means the concentration giving half of the maximal activity seen. With `CC(C)C[C@H]1C(=O)N2CCC[C@H]2[C@]2(O)O[C@](NC(=O)[C@@H]3C=C4c5cccc6[nH]c(Br)c(c56)C[C@H]4N(C)C3)(C(C)C)C(=O)N12`, the AC50 was 3.7 µM (active).
`Cc1cccc(Nc2ccccc2C(=O)O)c1C`: the AC50 is 100 µM (active).
For the molecule `S=C(S)NCCNC(=S)S`, the result was inactive.
Turning to `O=c1[nH]nnc2ccccc12`, the result was inactive.
`CC(C)=CCO`: the outcome was inactive.
As for `CCCCCCC#CC(=O)OC`, the AC50 was 21.6 µM (active).
On to `CCCCOCCOCCOCCOCCO`, for which the result was inactive.
Turning to `CC(C)[C@H]1CC[C@@H](C)CC1=O`, the result was inactive.
`CNCCCC12CCC(c3ccccc31)c1ccccc12`: the result was inactive.
Consider `CC1(C)[C@H]2CC[C@]1(C)[C@H](O)C2`, for which the result was inactive.
Take `CCCc1c(OCCCOc2ccc(OCC(=O)O)cc2)ccc(C(C)=O)c1O`: the outcome was inactive.
As to `CCCCCCOC(=O)CCCCC`, the molecule was classed as inactive.
As to `O=C(O)CCCCCCCCCCC(=O)O`, the molecule was called inactive.
`CC1(C)[C@H](C(=O)OCc2cccc(Oc3ccccc3)c2)[C@@H]1C=C(Cl)Cl`: the molecule was called inactive.
On to `OCCN1CCNCC1`, for which the molecule was called inactive.
Take `Nc1cc(N)cc(C(=O)O)c1`: the molecule was called inactive.
Regarding `CCCCNC(=O)NS(=O)(=O)c1ccc(C)cc1`, the result was inactive.
In the case of `CC(=O)C=CC1=C(C)CCCC1(C)C`, the AC50 is 25 µM (active).
With `O=C(O)c1cccc([N+](=O)[O-])c1`, the outcome was inactive.
Regarding `CC(=O)C(=O)O`, the molecule was called inactive.
With `COc1ccc(OC)c(OC)c1`, the molecule was classed as inactive.
`CO[Si](CCCn1c(=O)n(CCC[Si](OC)(OC)OC)c(=O)n(CCC[Si](OC)(OC)OC)c1=O)(OC)OC`: the outcome was inactive.
On to `COC(=O)Cc1cccc2ccccc12`, for which the result was inactive.
In the case of `CC(C)=CCCC(C)CC=O` (stereo not given), the result was inactive.
`CC(C)(Oc1ccc(CCNC(=O)c2ccc(Cl)cc2)cc1)C(=O)O`: the molecule was classed as inactive.
Take `CC(=O)OCC=Cc1ccccc1`: the AC50 is 34.9 µM (active).
On to `Nc1cccc(S(=O)(=O)c2cccc(N)c2)c1`, for which the call was inactive.
Turning to `CCCCNC(=O)NS(=O)(=O)c1ccc(N)cc1`, the call was inactive.
Take `O=Cc1ccc(F)cc1`: the call was inactive.
`O=C(O)CN(CCN(CC(=O)O)CC(=O)O)CCN(CC(=O)O)CC(=O)O`: the outcome was inactive.
Take `CCC/C=C/C=O`: the AC50 was 30.5 µM (active).
On to `CCCOCC(C)O` (stereo not given), for which the outcome was inactive.
The same measure, in the same setting: next, `C=C(C)C(=O)OCc1ccccc1`: “inactive”.
In the case of `Cc1cccc(C)c1[N+](=O)[O-]`, the molecule was called inactive.
For `NCCCN1CCOCC1`, the call was inactive.
As for `COCCOCCOCCOCCOCCO`, the result was inactive.

System in a further assay: not listed separately
Put plainly: ATG_Oct_MLP_CIS: Attagene CIS-FACTORIAL HepG2 Assay for human Octamer-Binding Transcription Factor (Oct) (AID 2282993). To be noted: HepG2 Attagene cis-factorial Oct reporter, mRNA; actives raise or lower the signal. In short, it runs like this:
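After 24 h compound exposure, transfected HepG2 cells were lysed for total RNA; reporter-specific cDNA was PCR-amplified, fluorescently labelled and sized by capillary electrophoresis. Bidirectional curve fitting used DMSO as baseline.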
On to `CC(=O)OCc1ccc2c(c1)OCO2`, for which the molecule was called inactive.
For `CC(C)C[C@H]1C(=O)N2CCC[C@H]2[C@]2(O)O[C@](NC(=O)[C@@H]3C=C4c5cccc6[nH]c(Br)c(c56)C[C@H]4N(C)C3)(C(C)C)C(=O)N12`, the outcome was inactive.
Same read-out and setting: next, `Cc1cccc(Nc2ccccc2C(=O)O)c1C`: “inactive”; `O=c1[nH]nnc2ccccc12`: “inactive”; `CC(C)=CCO`: “inactive”.
In the case of `CCCCCCC#CC(=O)OC`, the molecule was classed as inactive.
Turning to `CC(C)[C@H]1CC[C@@H](C)CC1=O`, the outcome was inactive.
On to `CNCCCC12CCC(c3ccccc31)c1ccccc12`, for which the AC50 is 15.4 µM (active).
With `CC1(C)[C@H]2CC[C@]1(C)[C@H](O)C2`, the outcome was inactive.
Take `CCCc1c(OCCCOc2ccc(OCC(=O)O)cc2)ccc(C(C)=O)c1O`: the molecule was classed as inactive.
Turning to `CCCCCCOC(=O)CCCCC`, the molecule was called inactive.
Turning to `O=C(O)CCCCCCCCCCC(=O)O`, the molecule was called inactive.
Still for that read-out and setting: next, `CC1(C)[C@H](C(=O)OCc2cccc(Oc3ccccc3)c2)[C@@H]1C=C(Cl)Cl`: “inactive”; `OCCN1CCNCC1`: “inactive”.
On to `CCCCNC(=O)NS(=O)(=O)c1ccc(C)cc1`, for which the result was inactive.
Still for that read-out and setting: next, `CC(=O)C=CC1=C(C)CCCC1(C)C`: “inactive”.
As to `O=C(O)c1cccc([N+](=O)[O-])c1`, the molecule was called inactive.
Turning to `CC(=O)C(=O)O`, the molecule was classed as inactive.
On the same count and under the same terms, the value for `COc1ccc(OC)c(OC)c1` was “inactive”; that for `CO[Si](CCCn1c(=O)n(CCC[Si](OC)(OC)OC)c(=O)n(CCC[Si](OC)(OC)OC)c1=O)(OC)OC` was “inactive”.
Turning to `COC(=O)Cc1cccc2ccccc12`, the molecule was called inactive.
Turning to `CC(C)=CCCC(C)CC=O` (stereo not given), the molecule was classed as inactive.
Turning to `CC(C)(Oc1ccc(CCNC(=O)c2ccc(Cl)cc2)cc1)C(=O)O`, the molecule was classed as inactive.
With `CC(=O)OCC=Cc1ccccc1`, the call was inactive.
Still for that read-out and setting: the value for `Nc1cccc(S(=O)(=O)c2cccc(N)c2)c1` was “inactive”; that for `CCCCNC(=O)NS(=O)(=O)c1ccc(N)cc1` was “inactive”.
Same read-out and setting: the value for `O=Cc1ccc(F)cc1` was “inactive”; that for `O=C(O)CN(CCN(CC(=O)O)CC(=O)O)CCN(CC(=O)O)CC(=O)O` was “inactive”; that for `CCC/C=C/C=O` was “inactive”.
Turning to `CCCOCC(C)O` (stereo not given), the call was inactive.
Still for that read-out and setting: next, `C=C(C)C(=O)OCc1ccccc1`: “inactive”; `Cc1cccc(C)c1[N+](=O)[O-]`: “inactive”; `NCCCN1CCOCC1`: “inactive”.
In the case of `COCCOCCOCCOCCOCCO`, the call was inactive.

The values are drawn from PubChem BioAssay (EPA / NIEHS).
